From PubChem BioAssay AID1159580 (chemical genetic matrix, 2015)
Several values for one entry are separate records, joined by “and”; a condition that tells them apart may be missing. Equal entries are not always repeated. Screen size: about 5,500 compounds; about 2,000 (36%) were called active. About 18% were inconclusive and are not listed. No stated cut-off is given here; in the data, active means normalized growth mostly below about 0.91 (no sharp cut-off); inconclusive means no clear call, values can overlap the other calls; inactive means mostly above about 0.92. Some of the results follow.

Assay: chemical genetic growth profiling, strain panel (AID 1159580);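 further: tested at 20 µM; growth read once vehicle control cultures reached saturation at 30 °C; 1 = growth at the plate median or of vehicle wells; lower values mean less growth of the strain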
Settings: S. cerevisiae deletion strains, growth OD

Measured: normalized growth

CC[N+]1(C)CCCC(OC(=O)C(O)(c2ccccc2)c2ccccc2)C1 (stereo not given)
inactive: locus YAL013W, strain DEP1, hits give low values 1.01 | locus YAL021C, strain ccr4, hits give low values 1.01 | locus YAL026C, strain drs2, hits give low values 1.03 | locus YAL030W, strain snc1, hits give low values 1.02 | locus YBL061C, strain skt5, hits give low values 1.03 | locus YBR009C, strain hhf1, hits give low values 1.02 | locus YBR021W, strain FUR4, hits give low values 1.02 | locus YBR023C, strain chs3, hits give low values 1.02 | locus YBR171W, strain sec66, hits give low values 1.03 | locus YBR229C, strain ROT2, hits give low values 1.01 | locus YBR231C, strain swc5, hits give low values 1.03 | locus YBR279W, strain paf1, hits give low values 1.02 | locus YCL011C, strain gbp2, hits give low values 1.03 | locus YCL016C, strain dcc1, hits give low values 1.01 | locus YCL029C, strain bik1, hits give low values 1.02 | locus YCL061C, strain MRC1, hits give low values 1.02 | locus YCL069W, strain vba3, hits give low values 1.03 | locus YCR088W, strain abp1, hits give low values 1.02 | locus YDL005C, strain med2, hits give low values 1.03 | locus YDL035C, strain GPR1, hits give low values 1.02 | locus YDL040C, strain nat1, hits give low values 1.01 | locus YDL074C, strain BRE1, hits give low values 1 | locus YDL101C, strain DUN1, hits give low values 1.01 | locus YDL134C, strain PPH21, hits give low values 1.02 | locus YDL185W, strain tfp1, hits give low values 1.01 | locus YDL192W, strain arf1, hits give low values 1.02 | locus YDR001C, strain nth1, hits give low values 1.02 | locus YDR069C, strain doa4, hits give low values 1.03 | locus YDR101C, strain arx1, hits give low values 1.02 | locus YDR137W, strain rgp1, hits give low values 1.07 | locus YDR159W, strain sac3, hits give low values 1 | locus YDR162C, strain NBP2, hits give low values 1.01 | locus YDR195W, strain ref2 1.01 | locus YDR297W, strain sur2, hits give low values 1.02 | locus YDR318W, strain mcm21, hits give low values 1 | locus YDR334W, strain swr1, hits give low values 1.03 | locus YDR335W, strain msn5, hits give low values 1.03 | locus YDR388W, hits give low values 1.02 | locus YDR392W, strain spt3, hits give low values 0.931 | locus YDR502C, strain sam2, hits give low values 1.01 | locus YEL003W, strain gim4, hits give low values 1.02 | locus YEL037C, strain rad23, hits give low values 1.02 | locus YEL061C, strain CIN8 (second series), hits give low values 1.02 | locus YEL061C, strain CIN8, hits give low values 1.01 | locus YER015W, strain faa2, hits give low values 1.02 | locus YER016W, strain bim1, hits give low values 1.02 | locus YER110C, hits give low values 1.02 | locus YER111C, strain swi4, hits give low values 1.03 | locus YER155C, strain BEM2 (second series), hits give low values 1.01 | locus YER155C, strain BEM2, hits give low values 1 | locus YER167W, strain BCK2, hits give low values 1.01 | locus YFR010W, strain ubp6, hits give low values 1.03 | locus YGL078C, strain dbp3, hits give low values 1.02 | locus YGL086W, strain mad1, hits give low values 1 | locus YGL167C, strain pmr1, hits give low values 1.03 | locus YGL173C, strain kem1, hits give low values 1.04 | locus YGL227W, strain vid30, hits give low values 1.03 | locus YGL240W, strain doc1, hits give low values 1.03 | locus YGL248W, strain PDE1, hits give low values 1 | locus YGL253W, strain hxk2, hits give low values 1.03 | locus YGR078C, strain PAC10, hits give low values 1 | locus YGR135W, strain pre9, hits give low values 1.02 | locus YGR229C, strain SMI1, hits give low values 1.01 | locus YGR252W, strain gcn5, hits give low values 1 | locus YHR013C, strain ard1, hits give low values 1.04 | locus YHR027C, strain rpn1, hits give low values 1.02 | locus YHR030C, strain SLT2, hits give low values 1.01 and 1.02 | locus YHR079C, strain IRE1 (second series), hits give low values 1.01 | locus YHR079C, strain IRE1, hits give low values 1.03 | locus YHR094C, strain hxt1, hits give low values 1.01 | locus YHR129C, strain ARP1, hits give low values 0.999 | locus YHR142W, strain chs7, hits give low values 1.03 | locus YHR200W, strain rpn10, hits give low values 1.01 | locus YIL066C, strain RNR3, hits give low values 1.02 | locus YIL073C, strain SPO22, hits give low values 1.07 | locus YIL125W, strain kgd1, hits give low values 1 | locus YIR030C, strain dcg1, hits give low values 1.01 | locus YJL092W, strain hpr5, hits give low values 1.02 | locus YJL095W, strain BCK1 (second series), hits give low values 1.01 | locus YJL095W, strain BCK1, hits give low values 0.998 and 1.03 | locus YJL115W, strain asf1, hits give low values 1.03 | locus YJL129C, strain trk1, hits give low values 1.04 | locus YJL134W, strain LCB3, hits give low values 1 | locus YJL154C, strain vps35, hits give low values 1.02 | locus YJL164C, strain tpk1, hits give low values 1.01 | locus YJL166W, strain qcr8, hits give low values 1.03 | locus YJL168C, strain set2, hits give low values 1.01 | locus YJL187C, strain SWE1 (second series), hits give low values 1.01 | locus YJL187C, strain SWE1, hits give low values 1.02 | locus YJR043C, strain POL32, hits give low values 1.04
